{"source": "PubChem BioAssay (NCATS)", "note": "Results filed as inconclusive are left out. Calls of active or inactive are those of the source. Calls come from the whole dose curve; as a rule, active = well fitted curve in the direction sought with a large enough effect; inconclusive = small, poorly fitted or top-dose-only effect, or another doubt; inactive = no such curve, though single readings can be large; an effect the other way counts as inactive or inconclusive.", "data": [{"target": "Phospholipid hydroperoxide glutathione peroxidase GPX4 (Homo sapiens) (UniProt P36969)", "sequence (P36969 whole entry, looked up)": "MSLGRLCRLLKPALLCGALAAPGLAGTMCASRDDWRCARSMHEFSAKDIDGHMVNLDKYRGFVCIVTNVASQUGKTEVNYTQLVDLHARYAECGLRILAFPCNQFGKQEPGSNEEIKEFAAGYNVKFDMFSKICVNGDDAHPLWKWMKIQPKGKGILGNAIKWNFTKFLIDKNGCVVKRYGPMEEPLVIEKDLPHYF", "assay": "Primary qHTS Assay for Inhibitors of Recombinant Selenoprotein Glutathione Peroxidase 4 (GPX4) (AID 1845192); note: % is set by controls: 0 for no effect and ±100 for the full control effect; nearly all actives have a fitted effect of over 65% in size", "conditions": "recombinant GPX4, GR-coupled NADPH fluorescence, 15 min; series mostly up to 50 µM; activity change, negative = inhibition: at the top concentration", "summary_of_the_method": "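qHTS, GR-coupled: GPX4 200 nM + cpd 30 min RT → GSH 1 mM, NADPH 0.5 mM, GR 100 nM → CHP 0.5 mM start; fluor 340/450 at t0 and t15 min; no-enzyme wells as control.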", "values": [{"smiles": "CC1C(=O)CC2C3CCC(C(=O)O)C12CC3(C)CO", "note": "(stereo not drawn)", "activity change, negative = inhibition": "-17.9% (inactive)"}, {"smiles": "CC(=O)CCC1=C(C)C(O[C@@H]2O[C@H](CO)[C@@H](O)[C@H](O)[C@H]2O)C(O)CC1(C)C", "note": "(stereo partly drawn)", "activity change, negative = inhibition": "-3.28% [at 27.8 µM] (inactive)"}, {"smiles": "CC1CC[C@]2(C(=O)O)CC[C@]3(C(=O)O)C(=CCC4[C@@]5(C)CC[C@H](OC6OC(C)C(O)C(OC7OC(CO)C(O)C(O)C7O)C6O)C(C)(C)C5CC[C@]43C)C2C1C", "note": "(stereo partly drawn)", "activity change, negative = inhibition": "-2.12% [at 15.3 µM] (inactive)"}, {"smiles": "CC(Cc1cc2c(c(C(N)=O)c1)N(CCCO)CC2)NCCOc1ccccc1OCC(F)(F)F", "note": "(stereo not drawn)", "activity change, negative = inhibition": "-4.14% (inactive)"}]}, {"target": "Luciferin 4-monooxygenase (Photinus pyralis) (UniProt P08659)", "assay": "Primary firefly luciferase (FLuc) qHTS assay for identification of artifact compounds. (AID 1845220); note: nearly all actives have a fitted effect of over 60% in size;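 for activity change, negative = inhibition: plate controls were DMSO vehicle for no effect and no enzyme for full effect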", "conditions": "purified firefly luciferase, luminescence, 5 min; series mostly up to 54.1 µM; activity change, negative = inhibition: at the top concentration", "summary_of_the_method": "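qHTS, 15 min compound preincubation with substrate (10 uM luciferin, 10 uM ATP) at RT, then 10 nM FLuc; 5 min; luminescence; % inhibition vs no-enzyme/DMSO controls, 4-parameter Hill fit.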", "values": [{"smiles": "OC[C@@]1(O)CO[C@@H](OC[C@H]2O[C@@H](Oc3c[nH]c4ccccc34)[C@H](O)[C@@H](O)[C@@H]2O)[C@@H]1O", "activity change, negative = inhibition": "-12.4% [at 25.7 µM] (inactive)"}, {"smiles": "OC[C@H]1O[C@@H](OCCc2ccccc2)[C@H](O[C@@H]2OC[C@](O)(CO)[C@H]2O)[C@@H](O)[C@@H]1O", "outcome": "inactive [at 25.7 µM]"}, {"smiles": "COc1ccc(-n2[nH]c(=O)c3[nH]c4cc(Cl)ccc4c(=O)c3c2=O)c(C)c1", "outcome": "inactive"}, {"smiles": "C=C(C(=O)O)C1CCC2(C)CCC(O)C(C)(O)C2C1", "note": "(stereo not drawn)", "activity change, negative = inhibition": "-9.52% (inactive)"}, {"smiles": "CC1=CC(=O)C(=C(C)C)CC2C1CCC2(C)O", "note": "(stereo not drawn)", "activity change, negative = inhibition": "0.618% (inactive)"}, {"smiles": "O=C1CCC=CC1(O)C(=O)OCc1ccccc1O[C@@H]1O[C@H](CO)[C@@H](O)[C@H](O)[C@H]1O", "note": "(stereo partly drawn)", "activity change, negative = inhibition": "-12.8% [at 25.7 µM] (inactive)"}, {"smiles": "O=C(O)c1ccc(OC2OC(CO)C(O)C(O)C2O)cc1", "note": "(stereo not drawn)", "activity change, negative = inhibition": "0.25% (inactive)"}, {"smiles": "CC1=C(COC2OC(CO)C(O)C(O)C2O)C(C(CO)C(=O)O)CC1", "note": "(stereo not drawn)", "activity change, negative = inhibition": "-2.92% (inactive)"}, {"smiles": "Cc1ccc(S(=O)(=O)Nc2ccccc2N2CCCCC2)s1", "outcome": "inactive"}, {"smiles": "CC(C)[N+]1(C)C2CCC1CC(OC(=O)C(CO)c1ccccc1)C2", "note": "(stereo not drawn)", "activity change, negative = inhibition": "-21.8% (inactive)"}, {"smiles": "CC1=CC(=O)CC(C)(C)C1CCC(C)O[C@@H]1O[C@H](CO[C@@H]2OC[C@@H](O)[C@H](O)[C@H]2O)[C@@H](O)[C@H](O)[C@H]1O", "note": "(stereo partly drawn)", "outcome": "inactive [at 25.7 µM]"}, {"smiles": "C=CC1(C)C=C2C(=O)OC(=O)C3=C(CCCC3(C)C)C2(O)CC1", "note": "(stereo not drawn)", "outcome": "inactive"}, {"smiles": "CN1CCN(c2ccc(C(=O)Nc3n[nH]c4ccc(Cc5cc(F)cc(F)c5)cc34)c(NC3CCOCC3)c2)CC1", "outcome": "inactive"}, {"smiles": "CCOCCn1nc(CC)c2nc(N3CCC(C(=O)O)CC3)nc(Nc3cc(C)ccn3)c21", "activity change, negative = inhibition": "-16% (inactive)"}, {"smiles": "CC[C@@H](N)CNc1ccnc(-c2cc(-c3cnn(C)c3)ccc2O)n1", "activity change, negative = inhibition": "-11.2% (inactive)"}, {"smiles": "Cc1cc(C(N)=O)ccc1-n1c(CCC(=O)O)ccc1-c1ccc(-n2ccnc2)cc1", "outcome": "inactive"}, {"smiles": "O=C(O[C@H]1[C@@H]2C=CO[C@@H](O[C@@H]3O[C@H](CO)[C@@H](O)[C@H](O)[C@H]3O)[C@@H]2[C@@]2(CO)O[C@@H]12)c1ccccc1", "activity change, negative = inhibition": "-2.19% [at 25.7 µM] (inactive)"}, {"smiles": "C/C=C/c1ccc(O[C@@H]2O[C@H](CO)[C@@H](O)[C@H](O)[C@H]2O)c(OC)c1", "activity change, negative = inhibition": "-11.4% (inactive)"}, {"smiles": "Nc1nc(-n2cc(C(=O)O)c(=O)c3cc(F)c(N4CC(O)C4)c(Cl)c32)c(F)cc1F", "outcome": "inactive"}, {"smiles": "Cc1cccc(/C=N/Nc2cc(N3CCOCC3)n3nc(-c4ccncc4)cc3n2)c1", "activity change, negative = inhibition": "-7.98% (inactive)"}, {"smiles": "CC1C(=O)CC2C3CCC(C(=O)O)C12CC3(C)CO", "note": "(stereo not drawn)", "activity change, negative = inhibition": "-16.2% (inactive)"}, {"smiles": "CC(=O)CCC1=C(C)C(O[C@@H]2O[C@H](CO)[C@@H](O)[C@H](O)[C@H]2O)C(O)CC1(C)C", "note": "(stereo partly drawn)", "outcome": "inactive"}, {"smiles": "CC1CC[C@]2(C(=O)O)CC[C@]3(C(=O)O)C(=CCC4[C@@]5(C)CC[C@H](OC6OC(C)C(O)C(OC7OC(CO)C(O)C(O)C7O)C6O)C(C)(C)C5CC[C@]43C)C2C1C", "note": "(stereo partly drawn)", "outcome": "inactive [at 25.7 µM]"}, {"smiles": "CC(Cc1cc2c(c(C(N)=O)c1)N(CCCO)CC2)NCCOc1ccccc1OCC(F)(F)F", "note": "(stereo not drawn)", "outcome": "inactive"}]}, {"tested_on": "not listed separately", "assay": "Primary fluorescence-based thiol-reactive (MSTI) qHTS assay for identification of artifact compounds. (AID 1845221); note: nearly all actives have a fitted effect of over 65% in size; note: potency is the fitted concentration of half-maximal effect;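 for activity change, negative = thiol reactive: thiol-reactive compounds lower the probe fluorescence signal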", "conditions": "MSTI thiol-reactivity probe, 1 h; series mostly up to 53.8 µM; activity change, negative = thiol reactive: at the top concentration", "summary_of_the_method": "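Probe: MSTI 4 uM, PBS pH 7.4, 2% DMSO. Incubation 1 h, RT, light-protected. Readout fluorescence 525/598 nm.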", "values": [{"smiles": "O=[N+]([O-])c1cccc2[nH]c(CNc3nc(N4CCOCC4)nc4c3ncn4-c3ccsc3)nc12", "Potency": "10.6 µM (active)"}, {"smiles": "Cc1c(F)cc(C(=O)NC2CC2)cc1-c1c(F)cn2c(C(C)(C)C)nnc2c1F", "activity change, negative = thiol reactive": "69.6% (inactive)"}, {"smiles": "C(#Cc1nc2ncccc2nc1OCCN1CCCC1)c1ccccc1", "activity change, negative = thiol reactive": "-9.49% (inactive)"}, {"smiles": "CCn1cc(NC(=S)Nc2cc(Cl)ccc2OC)c(C(N)=O)n1", "activity change, negative = thiol reactive": "93.4% (inactive)"}, {"smiles": "COc1cc(-c2ncn(/C=C\\C(=O)OC(C)C)n2)cc(C(F)(F)F)c1", "activity change, negative = thiol reactive": "50.1% (inactive)"}, {"smiles": "COCCOc1cnc2ccn([C@H](C)c3nnc4c(F)cc(-c5cnn(C)c5)cn34)c(=O)c2c1", "activity change, negative = thiol reactive": "-15.9% (inactive)"}, {"smiles": "C[C@@H]1O[C@@H](O[C@H]2[C@H](O)[C@@H](O[C@@H]3O[C@H](CO)[C@@H](O)[C@H](O[C@@H]4O[C@H](CO)[C@@H](O)[C@H](O)[C@H]4O)[C@H]3O)[C@H](O[C@H]3CC[C@@]4(C)C(=CC[C@@H]5C4CC[C@@]4(C)C5C[C@@H]5OC6(CC[C@@](C)(CO[C@@H]7O[C@H](CO)[C@@H](O)[C@H](O)[C@H]7O)O6)[C@@H](C)[C@@H]54)C3)O[C@@H]2CO)[C@H](O)[C@H](O)[C@H]1OC1OC(CO)C(O)C(O)C1O", "note": "(stereo partly drawn)", "activity change, negative = thiol reactive": "23.9% [at 11.5 µM] (inactive)"}, {"smiles": "C/C=C/c1ccc2c(c1)[C@@H](C)[C@H](c1ccc(O)cc1)O2", "activity change, negative = thiol reactive": "96% (inactive)"}, {"smiles": "O=C(CN1C(=O)C2(CCCC2)NCC1c1cc(F)cc(F)c1)Nc1ccc2c(c1)CC1(C2)C(=O)Nc2ncccc21", "note": "(stereo not drawn)", "activity change, negative = thiol reactive": "-0.179% (inactive)"}, {"smiles": "COc1cc(C)c(C(=O)Oc2cc(C)c(C(=O)Oc3cc(C)c(C(=O)NC(C)C(=O)O)c(O)c3)c(O[C@@H]3O[C@H](CO)[C@@H](O)[C@H](O)[C@H]3OC(C)=O)c2)c(OC)c1", "note": "(stereo partly drawn)", "activity change, negative = thiol reactive": "191% [at 25.6 µM] (inactive)"}, {"smiles": "COC1C(=O)CCC2(CO2)C1(O)C1(C)OC1CC=C(C)C", "note": "(stereo not drawn)", "Potency": "11.9 µM (active)"}, {"smiles": "CC1CCCCN1S(=O)(=O)c1ccc(N2CCCC2=O)cc1", "note": "(stereo not drawn)", "activity change, negative = thiol reactive": "7.66% (inactive)"}, {"smiles": "CC(C)(C)NCCCNC(=O)c1cccc(Br)c1", "activity change, negative = thiol reactive": "-12.2% (inactive)"}, {"smiles": "C[C@@H]1C[C@H]2O[C@@H]2/C=C\\C=C\\C(=O)Cc2c(Cl)c(O)cc(O)c2C(=O)O1", "activity change, negative = thiol reactive": "-4.56% [at 11.5 µM] (inactive)"}, {"smiles": "CCCN1CCN(c2ccc(C(=O)NC3(C(=O)NCC#N)CCCCC3)cc2)CC1", "activity change, negative = thiol reactive": "21.9% (inactive)"}]}]}
